# Inconclusive results are not listed. Where a call stands in place of a potency, no number is given. A number with no mark means an inactive call. Active and inactive are the calls of the source. Calls follow the shape of the dose curve; as a rule, active = well fitted curve in the direction sought with a large enough effect; inconclusive = small, poorly fitted or top-dose-only effect, or another doubt; inactive = no such curve, though single readings can be large; an effect the other way counts as inactive or inconclusive.
# Assays:
# [1] = qHTS Screen of the MIPE 4.0 Collection Against Ewings Sarcoma (TC32) (AID 1259256); also: nearly all actives have a fitted effect of over 45% in size; also: potency is read from the fitted curve at half-maximal effect
# Method in brief: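 Viability screen: 48 h incubation at 37C, 95% humidity, 5% CO2 with serially titrated compound, followed by CellTiter-Glo readout.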
# [2] = qHTS assay to identify small molecule inhibitors of chordoma cells - UCH-2 (AID 1259356); also: series mostly up to about 46 µM
# [3] = Identifying Small Molecule Inhibitors of Pancreatic Cancer Stem Cells (SN12C, Spheroid) (AID 1259360); settings: Potency: SN12C spheroid viability; also: potency is read from the fitted curve at half-maximal effect
# Method in brief: (§1)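 Endpoint: ATP-based luminescence, 48 h drug exposure. Bortezomib at 9.2 uM final as full-kill control; DMSO vehicle as negative control; activity normalized between vehicle and cell-free wells.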
# [4] = Identifying Small Molecule Inhibitors of Pancreatic Cancer Stem Cells (A278, Adherent) (AID 1259361); also: nearly all actives have a fitted effect of over 35% in size
# Method in brief: (§2)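 Monolayer and spheroid cultures are compared. Spheroids form over 14 days in stem cell medium on hydrogel-coated low-attachment plates, then are exposed to compound for 48 h before CellTiter-Glo luminescence.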
# [5] = P-glycoprotein substrates identified in KB-3-1 adenocarcinoma cell line, qHTS therapeutic library screen (AID 1346986); also: nearly all actives have a fitted effect of over 60% in size
# Method in brief: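 In 1536-well format, 500 cells/well received pinned compound titrations and were incubated 72 h, 5% CO2. Viability was read by CellTiter-Glo; cytotoxic if AC50 < 10 uM and efficacy >50%.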
# [6] = Identifying Small Molecule Inhibitors of Pancreatic Cancer Stem Cells (A2780, Spheroid) (AID 1259357); settings: Potency: A2780 spheroid viability;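 also: compound exposure lasted 48 h before the ATP luminescence read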; also: potency is read from the fitted curve at half-maximal effect
# Method in brief: as §1
# [7] = Identifying Small Molecule Inhibitors of Pancreatic Cancer Stem Cells (SN12C, Adherent) (AID 1259358);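 also: cell survival measured after 48 h of compound exposure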; also: potency is read from the fitted curve at half-maximal effect
# Method in brief: as §2
# [8] = qHTS assay to identify small molecule inhibitors of chordoma cells - UCH-1 (AID 1259355); also: nearly all actives have a fitted effect of over 55% in size; also: potency is read from the fitted curve at half-maximal effect; series mostly up to about 46 µM
# Method in brief: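 Screening used approved and investigational drugs in 15-point titration against 800 seeded cells per well. A fixed combination of auranofin with camptothecin, doxorubicin, rubitecan and topotecan followed compound addition, and growth was scored by CellTiter-Glo after 48hr.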
# [9] = Identifying Small Molecule Inhibitors of Pancreatic Cancer Stem Cells (Panc1, Spheroid) (AID 1259359);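 also: compound exposure lasted 48 h before reading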; also: potency is read from the fitted curve at half-maximal effect
# Method in brief: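 Luminescent ATP readout (CellTiter-Glo) quantifies surviving cells after a 48 h drug incubation. Normalization uses DMSO wells as no inhibition and media-only wells as full inhibition; bortezomib served as positive control.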
# [10] = Identifying Small Molecule Inhibitors of Pancreatic Cancer Stem Cells (Panc1, Adherent) (AID 1259362); settings: Potency: viability;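 also: compound exposure lasted 48 h before the viability read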
# Method in brief: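 Cytotoxicity read by CellTiter-Glo luminescence after 48 h compound exposure at 37C; percent activity scaled between DMSO-treated cells and cell-free wells. Spheroid formats used cells pre-formed 14 days in stem cell media on hydrogel.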
smiles,measurement,setting,value
CCCc1nn(C)c2c(=O)[nH]c(-c3cc(S(=O)(=O)N4CCN(C)CC4)ccc3OCC)nc12,Potency,[1],5.26 µM (active)
same,outcome,[2],inactive
same,Potency,[3],inactive
same,IC50 (viability decrease),[4],inactive
same,Potency,[5],inactive
Cc1n[nH]c(C)c1Cc1sc2c(c1C(=O)N1C[C@H](O)CO1)c(=O)n(C)c(=O)n2CC(C)C,Potency,[1],0.105 µM (active)
same,Potency,[6],inactive
same,Potency,[7],inactive
same,Potency,[3],inactive
same,Potency,[5],inactive
Clc1ccc(Nc2nnc(Cc3ccncc3)c3ccccc23)cc1,Potency,[1],26.4 µM (active)
same,Potency,[8],inactive
same,outcome,[2],inactive
same,IC50 (viability decrease),[4],inactive
CN[C@@H](C)C(=O)N[C@H]1CCCC[C@H]2CC[C@@H](C(=O)N[C@@H](c3ccccc3)c3cn(CCCCc4ccc(CCCCn5cc([C@@H](NC(=O)[C@@H]6CC[C@@H]7CCCC[C@H](NC(=O)[C@H](C)NC)C(=O)N76)c6ccccc6)nn5)cc4)nn3)N2C1=O,Potency,[1],18.7 µM (active)
same,Potency,[6],inactive
same,Potency,[7],inactive
same,Potency,[3],inactive
CCC(C)n1ncn(-c2ccc(N3CCN(c4ccc(OC[C@H]5CO[C@](Cn6cncn6)(c6ccc(Cl)cc6Cl)O5)cc4)CC3)cc2)c1=O (some centres not stated),Potency,[1],inactive
same,outcome,[2],inactive
same,Potency,[6],4.69 µM (active)
same,Potency,[7],inactive
same,IC50 (viability decrease),[4],5.9 µM (active)
NC(=O)c1cnccn1,Potency,[1],inactive
same,Potency,[8],inactive
same,outcome,[2],inactive
same,Potency,[5],inactive
CNC[C@H](O)c1cccc(O)c1,Potency,[1],inactive
same,Potency,[8],inactive
same,outcome,[2],inactive
same,Potency,[5],inactive
Cc1cc2c(F)c(Oc3ncnn4cc(OC[C@@H](C)O)c(C)c34)ccc2[nH]1,Potency,[1],20.9 µM (active)
same,Potency,[6],inactive
same,Potency,[3],inactive
Clc1cccc(Cl)c1NC1=NCCN1,Potency,[1],inactive
same,Potency,[8],inactive
same,outcome,[2],inactive
same,Potency,[5],inactive
CN1CCN(CCCN2c3ccccc3Sc3ccc(C(F)(F)F)cc32)CC1,Potency,[1],14.8 µM (active)
same,Potency,[8],inactive
same,outcome,[2],inactive
same,Potency,[5],inactive
C1COC(NC(C2CC2)C2CC2)=N1,Potency,[1],inactive
same,Potency,[8],inactive
same,outcome,[2],inactive
same,Potency,[5],inactive
Cc1cc(SCc2sc(-c3ccc(C(F)(F)F)cc3)nc2C)ccc1OCC(=O)O,Potency,[1],5.26 µM (active)
same,Potency,[6],inactive
same,Potency,[7],inactive
same,Potency,[3],inactive
same,Potency,[5],inactive
S=C(NCc1ccc2c(c1)OCO2)N1CCN(c2ncnc3c2oc2ccccc23)CC1,Potency,[1],12.1 µM (active)
same,Potency,[6],16.6 µM (active)
same,Potency,[7],13.2 µM (active)
same,Potency,[9],7.43 µM (active)
same,Potency,[3],14.8 µM (active)
same,IC50 (viability decrease),[4],4.18 µM (active)
Cc1cc2c(C(C)C)c(O)c(O)c(C=O)c2c(O)c1-c1c(C)cc2c(C(C)C)c(O)c(O)c(C=O)c2c1O,Potency,[1],18.7 µM (active)
same,Potency,[8],inactive
same,outcome,[2],inactive
same,IC50 (viability decrease),[4],26.4 µM (active)
CC(c1cc2ccccc2s1)N(O)C(N)=O (configuration not stated),Potency,[1],inactive
same,Potency,[8],inactive
same,outcome,[2],inactive
same,Potency,[3],inactive
COc1ccc(-c2ccc3c(N4CCOC[C@H]4C)nc(N4CCOC[C@H]4C)nc3n2)cc1CO,Potency,[1],0.0264 µM (active)
same,Potency,[6],0.0187 µM (active)
same,Potency,[7],0.0148 µM (active)
COc1ccc(COc2cc3oc(=O)c4cc(C(C)O)ccc4c3cc2OC)cc1 (configuration not stated),Potency,[1],20.9 µM (active)
same,Potency,[6],inactive
same,Potency,[7],inactive
same,Potency,[3],inactive
Cc1ccccc1C(OCCN(C)C)c1ccccc1 (configuration not stated),Potency,[1],inactive
same,Potency,[8],inactive
same,outcome,[2],inactive
same,Potency,[5],inactive
NS(=O)(=O)c1cc2c(cc1Cl)NC=NS2(=O)=O,Potency,[1],inactive
same,Potency,[8],inactive
same,outcome,[2],inactive
same,Potency,[5],inactive
NC(N)=NC(=O)c1nc(Cl)c(N)nc1N,Potency,[1],inactive
same,Potency,[8],inactive
same,outcome,[2],inactive
same,Potency,[5],inactive
CCC(C)(C)C(=O)O[C@H]1C[C@@H](C)C=C2C=C[C@H](C)[C@H](CC[C@@H]3C[C@@H](O)CC(=O)O3)[C@H]21,Potency,[1],3.72 µM (active)
same,Potency,[8],inactive
same,outcome,[2],inactive
same,Potency,[9],inactive
same,Potency,[3],inactive
same,IC50 (viability decrease),[4],3.17 µM (active)
O=C(C=Cc1ccc(/C=C/C(=O)Nc2ccc(C3=NCCN3)cc2)cc1)Nc1ccc(C2=NCCN2)cc1,Potency,[1],inactive
same,Potency,[6],inactive
same,Potency,[7],inactive
same,Potency,[3],inactive
same,IC50 (viability decrease),[4],inactive
same,Potency,[5],inactive
COc1ccc2c3n(c(=NC(=O)c4cccnc4)nc2c1OC)CCN3,Potency,[1],8.33 µM (active)
same,Potency,[6],3.32 µM (active)
same,Potency,[3],5.9 µM (active)
C#Cc1cccc(Nc2ncnc3cc(OCCOC)c(OCCOC)cc23)c1,Potency,[1],20.9 µM (active)
same,Potency,[8],0.141 µM (active)
same,outcome,[2],inactive
same,Potency,[7],8.33 µM (active)
same,Potency,[3],16.6 µM (active)
same,IC50 (viability decrease),[4],7.43 µM (active)
same,Potency,[10],inactive
CCN(CC)CCCC(C)Nc1ccnc2cc(Cl)ccc12 (configuration not stated),Potency,[1],inactive
same,Potency,[8],inactive
same,outcome,[2],inactive
same,Potency,[5],inactive
Cc1csc(NC(=O)c2sc3nc4c(c(C(F)(F)F)c3c2N)CCC4)n1,Potency,[1],6.62 µM (active)
same,Potency,[6],inactive
same,Potency,[7],inactive
same,Potency,[3],inactive
same,IC50 (viability decrease),[4],inactive
O=C(C1CC1)N1CC[C@@H](Cn2c(-c3ccc(-c4ccc5occc5c4)cc3)nc3cnccc32)C1,Potency,[1],inactive
same,Potency,[6],0.469 µM (active)
OC(CN1CCC(Cc2ccc(F)cc2)CC1)c1ccc(Cl)cc1 (configuration not stated),Potency,[1],inactive
same,"activity, negative = inhibition",[8],16.1% [at 9.21 µM]
same,outcome,[2],inactive
same,Potency,[7],inactive
same,Potency,[3],inactive
same,IC50 (viability decrease),[4],inactive
OC(CCN1CCCCC1)(c1ccccc1)C1CC2C=CC1C2 (configuration not stated),Potency,[1],inactive
same,Potency,[8],inactive
same,outcome,[2],inactive
same,Potency,[5],inactive
O=C1CCCC2=C1C(c1[nH]ncc1Cl)N=C(Nc1nc3ccccc3o1)N2 (configuration not stated),Potency,[1],inactive
same,Potency,[6],inactive
same,Potency,[7],inactive
same,Potency,[3],inactive
same,Potency,[5],inactive

# — PubChem BioAssay (NCATS)
